Each structure is given as a SMILES string. The whole screen tested about 330,000 compounds, of which about 1,900 (0.58%) were called active. Inconclusive results (about 4%) are left out. Not all results are given here. Potency and affinity values are given separately. A number with no mark means an inactive call. Cut-off read from the data, not from the text of the source: inconclusive = inhibition above about 70% without an active follow-up result; inactive = below that.

A short description of the assay: M. tuberculosis growth inhibition, HTS (AID 449762).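 Note: bacterial growth assessed after seven days of incubation.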 The settings on record: M. tuberculosis H37Rv growth inhibition, 7H9 media; at 25 µM; stronger effect = higher value.
One may read the inhibition as the change of the read-out against control, counted positive when it falls. Regarding `CC(OC(=O)c1nn(C(C)C)c(=O)c2ccccc12)C(=O)Nc1ncc(Cl)cc1Cl` (centres undefined), the inhibition is -5.66%.

As to `Cc1cc(=O)oc2cc(OC(C)C(=O)N3CCCc4ccccc43)ccc12` (centres undefined), the inhibition is -5.32%.

As for `CC(NCC1COc2ccccc2O1)C1COc2ccccc2O1` (centres undefined), the inhibition was -4.91%.

In the case of `CC1CN(c2ccc(Cl)nn2)CC(C)O1` (centres undefined), the inhibition is 7.67%.

On to `COc1ccc(C(CCN(Cc2ccc(OC)c(OC)c2)C(C)=O)C(C)C)cc1` (centres undefined), for which the inhibition was 2.76%.

Consider `COc1ccc(C(CCN(Cc2ccc(OC)c(OC)c2)C(C)=O)c2ccccc2)cc1` (centres undefined), for which the inhibition was -0.43%.

As to `CCC1CN(C(=O)N2CCC(C(=O)Nc3ccccc3OC)CC2)c2ccccc2O1` (centres undefined), the inhibition is 10.6%.

Take `O=S(=O)(c1ccc2ccccc2c1)N1CCN(S(=O)(=O)N2CCCCC2)CC1`: the inhibition is 0.71%.

`O=C(c1ccco1)N1CCN(C(=O)C2CC(c3ccc(F)cc3)=NO2)CC1` (centres undefined): the inhibition was 10.6%.

Regarding `COc1ccc(C2=NOC(C(=O)N3CCN(C(=O)c4ccco4)CC3)C2)cc1OC` (centres undefined), the inhibition was 2.5%.

As to `Cn1c(CSc2nc3ccccc3s2)nnc1SCC(=O)NCCN1CCOCC1`, the inhibition is 1.49%.

For `CCCCn1nc(C(=O)Oc2ccc3c(C)cc(=O)oc3c2)c2ccccc2c1=O`, the inhibition is 64.9%.

Turning to `CCn1c(SCC(=O)NC2CCCCC2)nc2ccccc2c1=O`, the inhibition is -17.1%.

For `CCOC(=O)CSc1nc2ccccc2c(=O)n1CC`, the inhibition was -0.95%.

Turning to `O=C(Nc1ccn([C@H]2CC[C@@H](CO)O2)c(=O)n1)c1ccccc1`, the inhibition was -7.83%.

Turning to `O=C(COC(=O)/C=C/c1cccc(Br)c1)NC1CCCCC1`, the inhibition is 1.15%.

With `CCC(C(=O)n1cccc1C#N)c1ccccc1C` (centres undefined), the inhibition is -5.42%.

On to `CCOC(=O)c1nn(-c2ccc(C)cc2)cc1O`, for which the inhibition was 25.8%.

For the molecule `CCOC(=O)c1nn(-c2ccc(Cl)cc2)cc1O`, the inhibition is 47.5%.

Consider `O=C(/C=C/Nc1ccc(Br)cc1F)c1ccco1`, for which the inhibition was 4.98%.

Consider `O=C(Oc1ccc(Br)cc1C(=O)/C=C/c1ccccc1F)c1ccco1`, for which the inhibition was 0.45%.

Turning to `CCNS(=O)(=O)c1ccc(C(=O)OCC(=O)N2CCCc3ccccc32)cc1`, the inhibition was 5.95%.

For `CS(=O)(=O)c1ccc(C(=O)OCC(=O)N2CCCc3ccccc32)cc1`, the inhibition was -0.56%.

Regarding `O=C1C=C(NCc2ccco2)C2(CCCCC2)O1`, the inhibition is -1.04%.

In the case of `CCNc1nc(NC(C)C)nc(ON=C(C)C)n1`, the inhibition is -5.67%.

For `Cc1cc(C(=O)N=Nc2c(O)n(C)c3ccccc23)c(C)o1`, the inhibition is 5.51%.

With `COc1ccc(C(C)=O)cc1COC(=O)c1cc2ccccc2cc1O`, the inhibition is -1.43%.

In the case of `COc1ccc(C(C)=O)cc1COC(=O)c1cc(C)nc2ccccc12`, the inhibition is 11.9%.

Consider `Cc1ccc2[nH]cc(/C=C/c3cc[n+](C)cc3)c2c1`, for which the inhibition was -0.27%.

On to `C=CCn1c(C)c(/C=C/c2cc[n+](C)cc2)c2ccccc21`, for which the inhibition is 0.73%.

As for `Cc1c(C)n2c(SCC(=O)Nc3cccc4ccccc34)nnc2[nH]c1=O`, the inhibition is 5.62%.

On to `C/C(=N\OC(=O)c1c(-c2c(F)cccc2Cl)noc1C)c1nccs1`, for which the inhibition is 3.84%.

For `Cc1onc(-c2c(Cl)cccc2Cl)c1C(=O)O/N=C(\C#N)c1c(Cl)cccc1Cl`, the inhibition was -0.37%.

`CCOC(=O)[C@H]1[C@H]2COc3ccc(Br)cc3[C@@H]2N2C(=O)N(c3ccccc3)C(=O)[C@@]12C`: the inhibition was 6.24%.

Consider `CCOc1ccc(CNC(=O)C2CCCN(S(=O)(=O)N3CC(C)CC(C)C3)C2)cc1OC` (centres undefined), for which the inhibition is -1.45%.

As for `COC(OC)c1ccnc(-c2ccc(OC(C)=O)cc2)n1`, the inhibition is 0.19%.

As for `COC(OC)c1ccnc(-c2ccc(OC(=O)c3ccccc3)cc2)n1`, the inhibition was 57%.

For `CCC[N+](CC#Cc1ccccc1)(CCC)CC(=O)OC`, the inhibition is 0.57%.

On to `Cc1occc1-c1nnc(SCC(=O)NC2CC2)n1C(C)C`, for which the inhibition is 6.3%.

With `CCOCCn1c(=O)c2c(nc3n2CCCN3Cc2ccccc2)n(C)c1=O`, the inhibition is 4.47%.

`CCCC(O)(c1ccc(CC)cc1)C(CN1CCOCC1)c1ccccc1` (centres undefined): the inhibition was 9.99%.

In the case of `CCOC(=O)N1CCC(n2c(SCC(=O)c3ccccc3)nc3ccsc3c2=O)CC1`, the inhibition was -5.37%.

As for `CCOC(=O)CSc1nc2ccsc2c(=O)n1C1CCN(C(=O)OCC)CC1`, the inhibition was 39.3%.

In the case of `COc1ccc(/C=N/NC(=O)c2cccc(C(=O)N/N=C/c3ccc(OC)cc3)n2)cc1`, the inhibition is -1.47%.

Regarding `O=C(CN1C(=O)COc2ccccc2C1=O)c1ccc2c(c1)OCCO2`, the inhibition is 4.6%.

As to `O=C(OC(C(=O)c1c[nH]c2ccccc12)c1ccccc1)c1cnccn1` (centres undefined), the inhibition is 1.97%.

As to `Nc1nnnn1/N=C/c1ccccc1`, the inhibition is -0.26%.

Consider `Nc1nnnn1/N=C/C=C/c1ccccc1`, for which the inhibition was -3.78%.

`CCOC(=O)N1CCC(N2C(=O)c3ccc(C(=O)Nc4ccc(F)cc4F)cc3C2=O)CC1`: the inhibition is -5.69%.

Consider `CCOC(=O)N1CCN(S(=O)(=O)c2ccc(C(=O)N(CCN(C)C)c3nc4c(C)cccc4s3)cc2)CC1`, for which the inhibition is -14.4%.

Regarding `CC1=C(c2ccc(F)cc2)[N+](=O)C(C)(C)N1[O-]`, the inhibition is -6.06%.

In the case of `Cc1ccc(C(C(=O)NC(C)(C)C)N(Cc2ccccc2)C(=O)c2snc(C(N)=O)c2N)o1` (centres undefined), the inhibition is -7.23%.

Regarding `COc1ccc(/C=C2/C(=O)N(c3ccccc3)N=C2C)cc1OC`, the inhibition was 8.2%.

With `COc1cc(/C=C2/C(=O)N(c3ccccc3)N=C2C)ccc1OS(=O)(=O)c1ccccc1`, the inhibition was 11%.

Take `CCOC(=O)N1CCN(Cc2ccc3ccccc3c2)CC1`: the inhibition is 9.89%.

Consider `O=C(Nc1cccn2ncnc12)C(Cl)Cl`, for which the inhibition was 8.05%.

On to `CCCCC(=O)Nc1cccn2ncnc12`, for which the inhibition was -5.05%.

As to `Cc1ccc(/C=C2/SC(=S)N(CCC(=O)N3CCOCC3)C2=O)cc1`, the inhibition is -5.59%.

For `CCCCn1c(=N)n(CC(=O)c2ccc(OC)cc2)c2ccccc21`, the inhibition is 2.91%.

In the case of `CCCn1c(=N)n(CC(=O)c2ccc(Cl)cc2)c2ccccc21`, the inhibition was 20.9%.

Consider `Cc1ccc(S(=O)(=O)NCc2ccc(C(=O)NCc3cccnc3)cc2)cc1`, for which the inhibition was -0.01%.

As to `Cc1cc(NC(=O)c2cc(-c3cccc(Cl)c3)on2)no1`, the inhibition was 4.25%.

As for `O=C(NNS(=O)(=O)c1ccccc1[N+](=O)[O-])c1ccccc1[N+](=O)[O-]`, the inhibition was -1.87%.

As to `C=CCSC1=N/C(=C\c2ccc3c(c2)OCO3)C(=O)S1`, the inhibition was 2.93%.

As for `Cc1nc(N=C(N)N)nc2ccccc12`, the inhibition is 0.45%.

For `CCc1nc(N=C(N)N)nc2ccccc12`, the inhibition is -2.46%.

Regarding `Cc1cc(C2C(=O)c3ccccc3C2=O)c(C)c(C)c1C`, the inhibition is 30.3%.

In the case of `Cc1ccc(C2C(=O)c3ccccc3C2=O)cc1`, the inhibition is 7.43%.

Take `CC(=O)NC12CC3CC(C1)CC(C(=O)N(C)CC(=O)Nc1cccc(F)c1)(C3)C2`: the inhibition is 6.36%.

In the case of `CC(NC(=O)c1cc(COc2c(F)cccc2F)on1)c1cnn(-c2ccccc2)c1` (centres undefined), the inhibition is 1.01%.

Take `Cc1sc2ncnc(N3CCC(C(=O)N(C)CC(=O)Nc4ccccc4Cl)CC3)c2c1C`: the inhibition is 67.4%.

In the case of `CCCCn1c(N)c(N(CC(C)C)C(=O)C2CCN(c3ncnc4sc(C)c(C)c34)CC2)c(=O)[nH]c1=O`, the inhibition is 54.4%.

Regarding `CNC(=O)CSc1nnc(-c2ccco2)n1-c1cccc(C)c1C`, the inhibition is -8.51%.

As to `O=C(Cc1ccc(F)cc1)NCCS(=O)(=O)N1CCN(c2ccccc2)CC1`, the inhibition was -9.43%.

`COc1ccc(/C=C2\SC(=S)N(Cc3cccnc3)C2=O)cc1C`: the inhibition is 12.2%.

Regarding `Cc1ccc(S(=O)(=O)N2CCC(C(=O)OCC(=O)NCCc3ccccc3)CC2)cc1C`, the inhibition is 1.72%.

As to `CCOC(=O)C1CCN(S(=O)(=O)c2ccc(C)c(C)c2)CC1`, the inhibition was -5.37%.

On to `COc1cccc(NC(=O)[C@H](Cc2ccccc2)NC(=O)[C@@H]2Cc3ccccc3CN2)c1`, for which the inhibition was -7.04%.

With `O=C(Nc1ccc(C(F)(F)F)cc1-c1ccccc1)c1ccccc1`, the inhibition was -5.73%.

With `O=C(Nc1cnccn1)C1c2ccccc2Oc2ccccc21`, the inhibition is -4.63%.

On to `CCOC(=O)c1c(C)[nH]c(C)c1C(=O)CN1C(=O)NC2(CCC(C)CC2)C1=O` (centres undefined), for which the inhibition was -4.05%.

`CCc1ccc2oc(-c3cc(N)ccc3O)nc2c1`: the inhibition was -0.82%.

Consider `CCc1ccc2oc(-c3cc(N)cc(C)c3O)nc2c1`, for which the inhibition is 42.6%.

For the molecule `O=C1c2cc(O)cc(O)c2C(=O)c2c1cc(O)c([C@@H](CO)CCO)c2O`, the inhibition was -12.7%.

Take `O=C(O)c1cc(O)c2c(c1)C(=O)c1cc(O)cc(O)c1C2=O`: the inhibition is -5.47%.

Take `CCOc1ccccc1NC(=S)NC1CCCCC1`: the inhibition was -19.5%.

As to `CCc1nn(CC(=O)NCCN2CCN(C)CC2)c(=O)c2cc3c(OC)cccc3n12`, the inhibition was 7.05%.

In the case of `CCc1ccc(N=CC2=C(O)CC(c3ccco3)CC2=O)cc1` (centres undefined), the inhibition was 0.59%.

Take `Cc1ccc(N=CC2=C(O)CC(c3ccco3)CC2=O)cc1` (centres undefined): the inhibition was -6.24%.

For the molecule `Cc1cccc(C)c1NC(=O)C1NC(=O)CC1c1ccccc1` (centres undefined), the inhibition is 17.9%.

On to `CCOc1ccc(C2/C(=C(/O)c3ccc(S(=O)(=O)N4CCCCC4)cc3)C(=O)C(=O)N2CCCOC)cc1OC` (centres undefined), for which the inhibition is -12.5%.

Take `COc1ccc(N(C(C)C(=O)NN=C2CCCC2)S(C)(=O)=O)cc1` (centres undefined): the inhibition was -2.55%.

On to `Cc1ccc2cccc(Oc3ncnc4sc(C)c(C)c34)c2n1`, for which the inhibition is 42%.

On to `COc1ccc(-n2ccnc2)cc1`, for which the inhibition is 1.26%.

Values taken from PubChem BioAssay AID449762 (Southern Research Specialized Biocontainment Screening …, 2010).
